Test results taken from the supplement of paper PMC7366291.
Structures can show the parent of a compound that is named as a salt. ± gives the standard deviation or the standard deviation of the averaged measurements.

Experiments:
Conditions in all cases: 25 µM; exposure: 24-48 hpf
[1] = test system: Danio rerio Tg(wt1b:EGFP) embryo, pronephros; test: glomerular separation, fold change vs DMSO control; higher = glomeruli further apart (abnormal)
Method in brief: (§1)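 In HEPES-buffered E3 with 0.003% PTU and 0.5% DMSO, dechorionated Tg(wt1b:EGFP) zebrafish embryos were exposed to 25 μM compound from 24 to 48 hpf at 28.5°C. Pronephroi were then imaged dorsally at 470 nm in 10 z-slices, in 96-well plates filled with agarose. On maximum projections, a Fiji macro turned 16 manually placed reference points into distances and angles, and values more than 2 SD from the feature mean were excluded. Features are fold changes relative to the mean of DMSO-treated embryos from the same day.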

[2] = test system: Danio rerio Tg(wt1b:EGFP) embryo, pronephros; test: glomerular width (mean of left and right), fold change vs DMSO control; higher = wider glomerulus
Method in brief: as §1

[3] = test system: Danio rerio Tg(wt1b:EGFP) embryo, pronephros; test: fraction of imaged embryos annotated as normal kidney; higher = less nephrotoxic; extreme values may be limits of the assay
Method in brief: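 The read-out is the proportion of embryos in each treatment manually annotated as normal-kidney. Exposure ran from 24 to 48 hpf at 28.5°C in 12-well plates, using dechorionated Tg(wt1b:EGFP) zebrafish embryos in 5 mM HEPES-buffered E3 with 0.003% PTU, 0.5% DMSO and 25 μM compound. For imaging, larvae were anaesthetised with tricaine, positioned dorsally in agarose-filled 96-well plates and captured by widefield fluorescence (470 nm, 10 z-slices), with scoring done on maximum projections.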

[4] = test system: Danio rerio Tg(wt1b:EGFP) embryo, pronephros; test: pronephric angle neck segment to proximal convoluted tubule (mean of left and right), fold change vs DMSO control; higher = larger pronephric angle
Method in brief: as §1

Row | SMILES | glomerular separation [1] | glomerular width [2] | fraction of imaged embryos annotated as normal kidney [3] | pronephric angle neck segment [4]
1 | O=C(CCCN1CCC(O)(c2ccc(Br)cc2)CC1)c1ccc(F)cc1 [Bromperidol] | 0.878 ± 0.23 | 1.03 ± 0.076 | 1 | 0.974 ± 0.038
2 | CCCCCN(C)CCC(O)(P(=O)(O)O)P(=O)(O)O [Ibandronate sodium] | 0.837 ± 0.21 | 1.06 ± 0.025 | 0.833 | 0.981 ± 0.048
3 | CCCOc1ccc2[nH]c(NC(=O)OC)nc2c1 [Oxibendazol] | 5.39 ± 2.3 | 0.505 ± 0.067 | 0 | 1.8 ± 0.035
4 | CC(=O)OCC(CCn1cnc2cnc(N)nc21)COC(C)=O [Famciclovir] | 0.793 ± 0.23 | 1.06 ± 0.048 | 1 | 0.9775 ± 0.004
5 | Oc1ccc(C2CNCCc3c2cc(O)c(O)c3Cl)cc1 (stereo not drawn) [Fenoldopam] | 0.757 ± 0.32 | 1.01 ± 0.038 | 0.917 | 0.979 ± 0.053
6 | CC[C@H]1OC(=O)C[C@@H](O)[C@H](C)[C@@H](O[C@@H]2O[C@H](C)[C@@H](O[C@H]3C[C@@](C)(O)[C@@H](O)[C@H](C)O3)[C@H](N(C)C)[C@H]2O)[C@@H](CC=O)C[C@@H](C)C(=O)/C=C/C(C)=C/[C@@H]1CO[C@@H]1O[C@H](C)[C@@H](O)[C@@H](OC)[C@H]1OC [Tylosin] | 0.911 ± 0.28 | 0.983 ± 0.0057 | 0.833 | 1.005 ± 0.0099
7 | CCOC(=O)c1ccc(N)cc1 [Benzocaine] | 1.45 ± 0.34 | 0.901 ± 0.021 | 0.833 | 1.02 ± 0.016
8 | CNS(=O)(=O)Cc1ccc2[nH]cc(CCN(C)C)c2c1 [Sumatriptan succinate] | 0.982 ± 0.29 | 1.03 ± 0.053 | 1 | 1 ± 0.04
9 | C[C@H](CCC(=O)O)[C@H]1CC[C@H]2[C@@H]3[C@H](O)C[C@@H]4C[C@H](O)CC[C@]4(C)[C@H]3CC[C@]12C [Chenodiol] | 2.11 ± 0.81 | 0.744 ± 0.025 | 0.333 | 1.04 ± 0.13
10 | Cc1c(O)c(=O)n(-c2ccccc2)n1C [Antipyrine, 4-hydroxy] | 1.2 ± 0.38 | 0.951 ± 0.064 | 0.583 | 1.03 ± 0.028
11 | CC(C)NCC(O)COc1ccc(COCCOC(C)C)cc1 (stereo not drawn) [Bisoprolol fumarate] | 1.2 ± 0.41 | 1.07 ± 0.03 | 0.583 | 0.999 ± 0.083
12 | CCN1CCN(C(=O)N[C@@H](C(=O)N[C@@H]2C(=O)N3C(C(=O)O)=C(CSc4nnnn4C)CS[C@H]23)c2ccc(O)cc2)C(=O)C1=O [Cefoperazone dihydrate] | 1.2 ± 0.23 | 1.01 ± 0.086 | 0.909 | 1.046 ± 0.0064
13 | CCCCc1oc2ccccc2c1C(=O)c1cc(I)c(OCCN(CC)CC)c(I)c1 [Amiodarone hydrochloride] | 2 ± 1.1 | 0.862 ± 0.021 | 0.4 | 1.14 ± 0.13
14 | O=P(O)(O)C(O)(Cn1ccnc1)P(=O)(O)O [Zoledronic acid hydrate] | 1.2 ± 0.37 | 1.04 ± 0.015 | 1 | 0.989 ± 0.0085
15 | C=C[C@H]1CN2CC[C@H]1C[C@@H]2[C@@H](O)c1ccnc2ccc(OC)cc12 [Quinidine hydrochloride monohydrate] | 0.962 ± 0.19 | 1.13 ± 0.084 | 0.75 | 1.01 ± 0.016
16 | COC(=O)C1=C(C#N)NC(C)=C(C(=O)OC(C)C)C1c1cccc([N+](=O)[O-])c1 (stereo not drawn) [Nilvadipine] | 4.44 ± 1.4 | 0.7 ± 0.04 | 0.167 | 1.09 ± 0.17
17 | O=C(O)CCc1nc(-c2ccccc2)c(-c2ccccc2)o1 [Oxaprozin] | 4.33 ± 1.5 | 0.672 ± 0.032 | 0 | 1.87 ± 0.14
18 | CO/N=C(\C(=O)N[C@@H]1C(=O)N2C(C(=O)O)=C(C[N+]3(C)CCCC3)CS[C@H]12)c1csc(N)n1 [Cefepime hydrochloride] | 0.845 ± 0.26 | 1.01 ± 0.018 | 0.917 | 0.9786 ± 0.003
19 | CCC1(c2ccccc2)NC(=O)N(C)C1=O (stereo not drawn) [Mephenytoin] | 1.13 ± 0.4 | 0.9232 ± 0.0066 | 0.75 | 1.0068 ± 0.00059
20 | CN(C)CCOC(=O)C(c1ccccc1)C1(O)CCCC1 (stereo not drawn) [Cyclopentolate hydrochloride] | 0.745 ± 0.24 | 0.9284 ± 0.0066 | 0.75 | 1.02 ± 0.035
21 | CNCCCC12CCC(c3ccccc31)c1ccccc12 [Maprotiline hydrochloride] | 1.28 ± 0.49 | 0.992 ± 0.049 | 0.909 | 1.1 ± 0.058
22 | CCc1ccc(CCOc2ccc(CC3SC(=O)NC3=O)cc2)nc1 (stereo not drawn) [Pioglitazone] | 1.48 ± 0.83 | 1.03 ± 0.0063 | 0.75 | 1.03 ± 0.018
23 | COCCCOc1ccnc(C[S+]([O-])c2nc3ccccc3[nH]2)c1C (stereo not drawn) [Rabeprazole Sodium salt] | 0.694 ± 0.27 | 1.01 ± 0.019 | 0.75 | 1.11 ± 0.019
24 | CC(=O)Nc1c(I)c(C(=O)N[C@H]2C(O)O[C@H](CO)[C@@H](O)[C@@H]2O)c(I)c(N(C)C(C)=O)c1I (stereo partly drawn) [Metrizamide] | 0.874 ± 0.3 | 1.11 ± 0.1 | 0.833 | 0.988 ± 0.025
25 | Nc1ccc(S(=O)(=O)Nc2ccnn2-c2ccccc2)cc1 [Sulfaphenazole] | 1.06 ± 0.3 | 1.022 ± 0.0084 | 0.917 | 1.02 ± 0.024
26 | COc1cc(OC)c(C(=O)CCCN2CCCC2)c(OC)c1 [Buflomedil hydrochloride] | 1.14 ± 0.33 | 1.08 ± 0.06 | 0.917 | 1.01 ± 0.053
27 | CC(C)c1c(C(=O)Nc2ccccc2)c(-c2ccccc2)c(-c2ccc(F)cc2)n1CC[C@@H](O)C[C@@H](O)CC(=O)O [Atorvastatin] | 3.42 ± 1.4 | 0.691 ± 0.032 | 0 | 1.65 ± 0.047
